An excerpt weighted towards active compounds, which were near 1.7% of everything screened.
KCNH2 WT inh: blocks the wildtype human KCNH2 potassium channel | U2OS, BacMam KCNH2, thallium flux FluxOr; hits give low values | 0.37% of 340,000 active | Q12809 | activity change, % at 1.84 µM;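 active = maximum activity change below -70%; inconclusive = maximum activity change between -70% and -50%; inactive = maximum activity change above -50%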
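U2OS cells were transduced with wild-type KCNH2 virus (2.03 x 10^8 / mL) for 4 h at room temperature, then cultured overnight at 37 C. Thallium flux was read with FluxOr dye. Rate constants were normalized to DMSO controls.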
Giardia kill: kills Giardia lamblia. AID 540267. 0.15% of 340,000 active. Giardia lamblia trophozoite viability. activity change, % at 7.66 µM, hits read low; in the data active = activity change below about -80%; inconclusive = between about -30% and that limit;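 note: parasites exposed to compound for two days anaerobically before the ATP read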
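Giardia trophozoites, 100 cells per well, were exposed to compounds for 48 hrs at 37 deg C under anaerobic conditions; viability was then read as ATP content by bioluminescence after 15-30 min at room temperature.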
USP1-UAF1 inh: blocks the human USP1/UAF1 deubiquitinase complex. O94782. recombinant USP1/UAF1, Ub-Rhodamine cleavage fluorescence. 0.23% of 390,000 active. Potency, µM (titrated, usually from 57.1 µM), for inactives: at the top dose activity change, negative = inhibition, hits mostly inhibitors; active = well fitted inhibition curve with a large enough effect; inconclusive = small, poorly fitted or top-dose-only effect; inactive = no such curve, though single readings can be large or run the other way; note: potency is the fitted concentration of half-maximal effect; nearly all actives have a fitted effect of over 60% in size
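USP1/UAF1 complex (1 nM) preincubated 15 min at room temperature with compound, then Ub-Rho substrate (150 nM final) added. Kinetic fluorescence at 480/540 nm over 6 reads at 60 s intervals; 50 mM HEPES pH 7.8, 0.5 mM EDTA, 0.1 mg/ml BSA, 1 mM TCEP, 0.01% Tween-20.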
Coupling enz: counter-screen for Giardia aldolase inhibitors: coupling enzyme system; coupling enzyme system counterscreen, AmpLite Red fluorescence; activity change, negative = inhibition, % at 58.2 µM, hits read low; 0.67% of 290,000 active; AID 2472; in the data active = activity change below about -30%
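Final compound at 57.5 uM, incubated 10 min at RT with coupling enzyme reagent (glyceraldehyde-3-phosphate), then 20 min with substrate and AmpLite Red detection. Fluorescence read at 525/598 nm; tests interference with the coupling assay, not aldolase inhibition.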
KCNH2 3.1 inh: KCNH2 3.1 (human) potassium channel inhibition; U2OS KCNH2 3.1, thallium flux FluxOr; hits give low values; activity change, % (tested at about 1.8 µM); 0.95% of 340,000 active; AID 720553;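 active = maximum activity change below -70%; inconclusive = maximum activity change from -70% to -50%; inactive = maximum activity change above -50%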;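 note: thallium influx rate constant from kinetic fluorescence after stimulation buffer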
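Thallium flux via FluxOr fluorescence (Red40 quencher, 45 min loading) in U2OS cells virally expressing the KCNH2 3.1 isoform (1.77 x 10^8 /mL virus, overnight at 37 C). Rate constants from 2-min kinetic reads post-stimulation, normalised to positive and negative controls.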
* marks the source's active call; other numbers are inactive results. % is set by controls: 0 for no effect and ±100 for the full control effect.

Screening O=C(OCc1ccccc1)/C(=C/c1cccc2ccccc12)NC(=O)c1ccccc1 returned KCNH2 WT inh -6.7, Giardia kill 5.9, USP1-UAF1 inh -6.2%, Coupling enz -0.3 and KCNH2 3.1 inh -26.0.
CN(C)CCn1cnc2c1c(=O)[nH]c(=O)n2Cc1ccccc1 was read as KCNH2 WT inh -252.3*, Giardia kill 4.9, USP1-UAF1 inh -16.3%, Coupling enz -0.9 and KCNH2 3.1 inh 3.5.
`Cc1ccc(C2=NCCn3c2c2ccccc2[n+]3[O-])cc1` gave Giardia kill -89.5* and USP1-UAF1 inh -5.9%.
For CCOC(=O)N1CCN(C(=O)c2cnc(Nc3ccccc3OC)c3ccccc23)CC1 the results were KCNH2 WT inh 1.7, Giardia kill 14.6, USP1-UAF1 inh -4.4%, Coupling enz 0.4 and KCNH2 3.1 inh -193.2*.
Screening CCCCNC(=O)Cn1c(=O)cc(C)c2c(C)nn(-c3ccc(CC)cc3)c21 returned USP1-UAF1 inh -6.8%.
`COc1ccc(-n2nc([N+](=O)[O-])c(=NCCc3ccccc3)n2O)cc1` gave KCNH2 WT inh 13.4, Giardia kill inconclusive, USP1-UAF1 inh -16.0%, Coupling enz -2.7 and KCNH2 3.1 inh 1.3.
For O=C1C2=CC[C@H]3C(=O)N(C4CCCCC4)C(=O)[C@@H]3[C@@H]2[C@H](O)[C@@H]2O[C@H]12 the results were Coupling enz -2.2.
COc1cc(C/C=C/c2ccccc2)c(OC)cc1O was read as Coupling enz -51.5*.
`CC(=O)N1C[C@H]2CON(C)[C@H]2C[C@H]1c1ccccc1Br` gave KCNH2 WT inh 9.4, Giardia kill 11.9, USP1-UAF1 inh -20.3% and KCNH2 3.1 inh -5.2.
OCC1(CCCc2ccccc2)CCN(Cc2cc(F)ccc2F)CC1 was read as KCNH2 WT inh 10.8, Giardia kill 2.4, USP1-UAF1 inh -13.1%, Coupling enz 3.0 and KCNH2 3.1 inh -16.3.
Screening N#CC(C#N)=C1C(=O)N(CCN2CCOCC2)c2ccccc21 returned KCNH2 WT inh 5.9, Giardia kill -2.1, USP1-UAF1 inh -24.3%, Coupling enz -35.8* and KCNH2 3.1 inh 2.5.
`CCOC1(/N=C(\C)NS(=O)(=O)c2ccc(Cl)cc2)C(C)=CC(=O)C=C1C` gave KCNH2 WT inh 17.1, Giardia kill -1.7, USP1-UAF1 inh -3.5%, Coupling enz 0.4 and KCNH2 3.1 inh -98.6*.
For C(=C\c1ccccn1)/c1ccncc1 the results were KCNH2 WT inh -13.9, Giardia kill 6.4, USP1-UAF1 inh -19.4%, Coupling enz -1.0 and KCNH2 3.1 inh -1.0.
`O=C(N/N=C\c1ccc(Cl)cc1)C1=NOC2COC3(CCN(c4ccc([N+](=O)[O-])cc4)CC3)OCC12` (configuration not stated) gave KCNH2 WT inh -37.8, Giardia kill -1.0, USP1-UAF1 inh -0.3%, Coupling enz 0.9 and KCNH2 3.1 inh -103.5*.
`COC(=O)c1c(SC)nc2ccccc2c1OCc1ccc(C)cc1` gave USP1-UAF1 inh -26.1%.
`Cc1cccc(NC(=O)c2ccc3[nH]c(C)cc(=O)c3c2)c1` gave USP1-UAF1 inh -14.2%.
Screening Fc1ccc(NC(=S)Nc2cccc3ccccc23)cc1 returned KCNH2 WT inh 7.8, Giardia kill 37.2, USP1-UAF1 inh -24.0%, Coupling enz -4.6 and KCNH2 3.1 inh 29.5.
For COc1ccc2[nH]c3c4c(ccc3c2c1)C(=O)C=CC4=O the results were KCNH2 WT inh -2.0, Giardia kill 9.4, USP1-UAF1 inh inconclusive, Coupling enz -37.6* and KCNH2 3.1 inh inconclusive.
`CCc1nnc(SCC(=O)Nc2ccc3c(c2)OCO3)n1CC` gave KCNH2 WT inh -205.4*, Giardia kill -17.3 and USP1-UAF1 inh -16.3%.
Screening CCc1ccc(CN2CCC(n3nccc3NC(=O)c3ccccc3C)CC2)cc1 returned KCNH2 WT inh -3.6, Giardia kill 15.1, USP1-UAF1 inh -2.8% and KCNH2 3.1 inh -101.0*.

Assay outcomes (PubChem)
